KCNQ2 enhance – potentiators of rat KCNQ2 potassium channel | Potassium voltage-gated channel subfamily KQT member 2 (Rattus norvegicus), O88943 | CHO-K1 KCNQ2, FluxOR thallium flux fluorescence; stronger effect = higher value | B-score at 10 µM | actives 0.54% (n = 310,000) | AID 2239, 2010;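 active = fluorescence ratio B-score at least 3 SD of library B-scores, with initial fluorescence B-score within 3 of them, cut at about 5.3 in these data; same plate scores as AID 2156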;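 note: B-score of peak minus minimum over baseline fluorescence ratio after K+ and Tl+ stimulus; positive B-score means potentiation of KCNQ2 with more thallium influx and brighter signal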
KCNQ2 inh – rat KCNQ2 potassium channel inhibitors, primary screen, cell-based, CHO-K1, FluxOR thallium flux, B-score; 20 min; stronger effect = lower value; B-score at 10 µM; actives 1.1% (n = 310,000); AID 2156, 2009;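 active = fluorescence ratio B-score at most minus 3 library SDs, with starting brightness B-score within 2 library SDs, cut at about -5.5 in these data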
Kir21 conf inh – mouse Kir2.1 channel blockers, retest, confirmation, cell-based, FluxOR thallium flux, duplicate | shares compounds with KCNQ2 enhance | Kir2.1-expressing cells, FluxOR thallium flux fluorescence; stronger effect = lower value | Tl flux remaining, % of negative control (stronger effect = lower value), % at 10 µM | actives 41% (n = 2,300);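 active = Primary-screen hit whose thallium flux fell at least 3 control SD below untreated wells in both duplicates, with normal baseline fluorescence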;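 note: 0% = blank wells without stimulus and 100% = stimulated no-compound controls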
Target sequence (P35561 whole entry, looked up): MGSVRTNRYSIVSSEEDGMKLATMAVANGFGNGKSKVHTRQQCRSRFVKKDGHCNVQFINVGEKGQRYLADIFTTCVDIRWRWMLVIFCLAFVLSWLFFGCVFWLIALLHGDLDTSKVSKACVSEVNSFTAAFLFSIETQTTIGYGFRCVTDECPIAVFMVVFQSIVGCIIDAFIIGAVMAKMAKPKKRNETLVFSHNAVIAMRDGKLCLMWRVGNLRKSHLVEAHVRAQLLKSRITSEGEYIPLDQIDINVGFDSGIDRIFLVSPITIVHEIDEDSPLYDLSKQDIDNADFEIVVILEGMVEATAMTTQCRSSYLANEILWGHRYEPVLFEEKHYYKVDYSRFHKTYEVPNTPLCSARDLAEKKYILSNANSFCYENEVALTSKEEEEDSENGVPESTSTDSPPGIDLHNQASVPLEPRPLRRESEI
HEK293 ctr – counter-screen for Kir2.1 inhibitors: effect in parental HEK293 cells | AID 2105 | FluxOR signal as % of negative control (100 = no effect), % at 10 µM | FluxOR thallium flux fluorescence; 0% = unstimulated blank wells | actives 19% (n = 2,300) | shares compounds with KCNQ2 enhance;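 active = dye signal at least 3 control SD above or below untreated wells in both duplicates, raw fluorescence within 3, either direction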;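 note: percent is based on the flux ratio of peak minus minimum fluorescence over baseline F0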
CHO-K1 ctr – nonspecific thallium flux increase in parental CHO-K1, confirmation, counter-screen for KCNQ2 potentiator project, cell-based, FluxOR thallium flux, duplicate; shares compounds with KCNQ2 enhance; parental CHO-K1 cells, FluxOR thallium flux fluorescence; zero = vehicle mean+3SD, 100% = vehicle-minus-blank window; activity increase over 3SD of controls, % at 10 µM; actives 43% (n = 1,200);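 active = signal rise of at least 3 SD above the untreated control mean, in both duplicate wells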;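 note: counter screen of KCNQ2 potentiator hits so any rise reflects channel-independent effects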
KCNQ1 pot spec – human KCNQ1 channel potentiation off-target, confirmation, selectivity assay for KCNQ2 potentiator project, cell-based, CHO, FluxOR thallium flux | shares compounds with KCNQ2 enhance | CHO KCNQ1 stable, FluxOR thallium flux fluorescence; beyond 3SD, as % of vehicle-control signal | activation over 3SD threshold, % at 10 µM | actives 28% (n = 1,200) | AID 2283, 2010;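 active = fluorescence ratio rise of at least 3 SD of vehicle wells above their mean, in both replicate wells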;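 note: 0% = vehicle mean plus 3 SD and 100% = vehicle minus unstimulated blank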
KCNQ2 pot confirm – rat KCNQ2 channel potentiators, confirmation, cell-based, CHO, FluxOR thallium flux, duplicate | shares compounds with KCNQ2 enhance | CHO-KCNQ2 cells, FluxOR thallium flux fluorescence | potentiation, less the hit threshold, % at 10 µM | actives 68% (n = 1,200) | AID 2287, 2010;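 active = fluorescence ratio rising 3 SD or more over the vehicle control mean in both replicates, plus primary screen hit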;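 note: peak minus minimum thallium fluorescence divided by baseline after K/Tl stimulus; 0% = vehicle mean plus 3 SD and 100% = vehicle minus unstimulated blank difference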
Kir21 spec – mouse Kir2.1 channel activation off-target, confirmation, selectivity assay for KCNQ2 potentiator project, cell-based, HEK293, FluxOR thallium flux | shares compounds with KCNQ2 enhance | HEK293 Kir2.1, FluxOR thallium flux fluorescence | activity over 3SD threshold, % at 10 µM | actives 2% (n = 1,200) | AID 2345, 2010;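 active = fluorescence ratio rise of at least 3 SD above the vehicle-control mean, seen in both replicates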;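 note: 0% = vehicle mean plus 3 SD and 100% = vehicle minus no-stimulus blank window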
KCNQ2 W236L pot – potentiators of retigabine-insensitive KCNQ2 W236L, mechanism study for KCNQ2 potentiator project, cell-based, rat KCNQ2 W236L, CHO, automated patch clamp; AID 2558, 2010; shares compounds with KCNQ2 enhance; current increase over 3SD of negative controls (%), stronger effect = higher value, % at 25 µM; actives 10% (n = 940); automated patch clamp current;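 active = current increase at least 3 SD of the untreated controls above them in both duplicate recordings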
Starred values were filed as active, the others as inactive; i = inactive; · = no result shown. Only some compounds are listed: those with a hit (about 1.6% of all), similar ones and a draw of the others.

SMILES | KCNQ2 enhance | KCNQ2 inh | Kir21 conf inh | HEK293 ctr | others
O=C(/C=C/c1ccc([N+](=O)[O-])cc1)NCCSc1ccccc1 | 1.3 | i | · | ·
COc1ccccc1C(C)NC(=O)c1cc(=O)[nH]c2ccccc12 (configuration not stated) | · | i | · | ·
CC1CCN(CC(=O)Nc2ccc(S(=O)(=O)N3CCCCC3)cc2)CC1 | 0.02 | i | · | ·
CCOc1cc(N2CCOCC2)c(OCC)cc1NC(=O)CN1CCCC1 | 0.49 | i | · | ·
COc1cc(C)c(C)cc1S(=O)(=O)n1c(C)nc2ccccc21 | · | i | · | ·
CCOc1cc(CNC2CCCC2)cc(Cl)c1OCc1ccccc1 | · | i | 34%* | 134%*
COc1cccc(N2CCc3c(C)nc4ccc(Cl)cc4c32)c1 | · | i | 20%* | i
CNC(=O)c1c(C)nn(-c2ccc(F)c(Cl)c2)c1-c1cc(C)on1 | · | i | · | ·
CCC(C(=O)OC(C)C(=O)Nc1ccc(Cl)cn1)c1ccccc1 (configuration not stated) | · | i | 58%* | 68%*
NS(=O)(=O)c1ccc(CCNC(=O)COC(=O)/C=C/c2ccc(Cl)cc2)cc1 | 0.29 | i | · | ·
C=CCCC(=O)N(C)CCO | · | i | · | ·
O=C(Nc1cccnc1)c1ccc(Oc2ccccc2)cc1 | 18* | i | i | i | CHO-K1 ctr=-12;KCNQ1 pot spec=-18;KCNQ2 pot confirm=85*;Kir21 spec=-49;KCNQ2 W236L pot=i
COc1cc2c(cc1NC(=O)c1cccc(S(=O)(=O)N(C)C)c1)oc1ccccc12 | 0.68 | i | · | ·
CC(=O)Nc1ccc(N(C(=O)c2ccco2)C(C(=O)NC2CCCCC2)c2ccccc2)cc1 (configuration not stated) | · | i | · | ·
CCOc1ccc(Oc2ccccc2NC(=O)CN2C(=O)NC3(CCCC3)C2=O)cc1 | 5.9* | i | i | i | CHO-K1 ctr=-7;KCNQ1 pot spec=-18;KCNQ2 pot confirm=26*;Kir21 spec=-39;KCNQ2 W236L pot=i
O=C(c1ccc(Cl)cc1)C1CCN(Cc2ccccc2)CC1 | · | i | 20%* | i
O=C(COC(=O)CCc1ccccc1)Nc1ncc(Cl)cc1Cl | · | i | · | ·
O=[N+]([O-])c1ccc(NCc2ccc(Cl)cc2)nc1 | 0.01 | i | · | ·
COCCN(C(=O)COC(=O)c1cccnc1SC)c1c(N)n(Cc2ccccc2)c(=O)[nH]c1=O | 0.49 | i | · | ·
Cc1ccc(C(=O)N2CCN(c3ccccc3)CC2)cc1S(=O)(=O)N1CCCC1 | 1.7 | i | i | i
O=C(CSc1nnc(-c2c[nH]c3ccccc23)o1)N(Cc1ccccc1)c1ccc(F)cc1 | · | i | · | ·
CS(=O)(=O)c1ccc2nc(NC(=O)c3ccco3)sc2c1 | 0.64 | i | · | ·
COC(=O)c1sccc1NC(=O)c1cc(-c2cccc(C)c2)nc2ccccc12 | · | i | · | ·

Screening results (PubChem BioAssay)
